From the supplement of paper PMC7801607

Test system: Plasmodium berghei ANKA liver stage in HepG2-A16-CD81
Assay: % inhibition of liver stage parasite viability (luciferase); higher = more inhibition
Conditions: 5 µM; 48 h
Protocol: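 Single-concentration screen of the MMV Pandemic Response Box. P. falciparum NF54 asexual blood stages: pLDH assay, 72 h at 37 °C, 2 and 20 µM, n=2. Stage IV/V gametocytes (NF54): luciferase reporter (NF54-Pfs16-GFP-Luc, 48 h), ATP bioluminescence (24 h) and PrestoBlue (48 h) at 1 and 5 µM, n=1. P. berghei liver stage (luciferase in HepG2-A16-CD81, 48 h post infection) at 5 µM, n=4. All normalised to DMSO and kill controls as % inhibition.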

SMILES | % inhibition of liver stage parasite viability
Nc1nc(=O)c(Br)c(-c2cccc(Cl)c2)[nH]1 | -7.9%
Clc1ccc(Cn2c(CN3CCCC3)nc3ccccc32)cc1 | 22.9%
COc1ccc(C2CNC(=O)C2)cc1OC1CCCC1 (stereo not given) | 29.1%
CCCCc1ccc(-c2nc(C)c(C(=O)OC)s2)cc1 | -103%
CC(C)/N=c1\cc2n(-c3ccc(Cl)cc3)c3ccccc3nc-2cc1Nc1ccc(Cl)cc1 | 59.4%
CCc1ccccc1OCCN1CCCCCC1 | 17.2%
N#Cc1c(F)c(Cl)c(NCc2ccccc2)c(C#N)c1F | 22.3%
OC[C@@H]1CC[C@H](n2cnc3c(O)ncnc32)O1 | 18.8%
CN(C)CCCNC(=O)c1ccc(-c2cc(O)c3ncccc3c2)cc1 | 24.5%
COc1ccc(COc2cc3oc(=O)c4cc(C(C)O)ccc4c3cc2OC)cc1 (stereo not given) | 8.21%
Nc1nnc(-c2ccc(Cl)cc2)s1 | 26.2%
O=S(=O)(NCB(O)O)c1cc2c(Cl)ccc(Cl)c2s1 | -37.4%
CCCC(=O)OCCc1ccccc1 | -8.54%
Oc1c(C(Nc2nc3ccccc3s2)c2ccc(OC(F)F)cc2)ccc2cccnc12 (stereo not given) | 52.7%
c1ccc(Cn2c(-c3ccccn3)nc3ccccc32)cc1 | -11%
CC(C)(C)c1ccc(C(=O)NC(=O)N2CCCc3ccccc32)cc1 | 15.6%
CCc1nc(N)nc(N)c1C#CCc1ccccc1 | 76.9%
COc1ccc(NC(=O)CC2Sc3ncnn3C2=O)cc1 (stereo not given) | 34.5%
C[C@H](NC(=O)C(=O)Nc1ccccc1C(C)(C)C)C(=O)N[C@@H](CC(=O)O)C(=O)COc1c(F)c(F)cc(F)c1F | 5.8%
CC(Oc1ccc(Cl)cc1Cl)C(=O)NCc1ccc2c(c1)OCO2 (stereo not given) | 7.01%

SMILES | % inhibition of liver stage parasite viability
Clc1cccc(-c2nnc(-c3ccccc3)o2)c1 | -89.2%
Oc1c(C(Nc2ccccn2)c2ccccc2)ccc2cccnc12 (stereo not given) | 12.4%
Nc1cccc(-c2nc(N)nc(NC3Cc4ccccc4C3)n2)c1 | -38.1%
O=C(CCc1ccc2c(c1)OCO2)NCc1ccc(-c2ccccc2F)cc1 | 43.9%
CC(C)(C)OC(=O)NCc1ccc(C(=O)N[C@H]2CCOC2=O)cc1 | 39.8%
Cc1cc(O)c2c(c1)C(=O)c1c(I)c(O)c(I)c(O)c1C2=O | -49.9%
Fc1ccc(-n2cc(Cn3c(-c4cccc(F)c4)nc4ccccc43)nn2)cc1 | 6.9%
CC(C)Nc1nc2cc(Cl)c(Cl)cc2n1[C@H]1O[C@@H](CO)[C@H](O)[C@@H]1O | 12.5%
CCOC(=O)N1CCN(c2ccc(Cl)cc2)CC1 | 29.3%
CCN(CC)CCCC(C)Nc1ccnc2cc(Cl)ccc12 (stereo not given) | 14.3%
CCOC(=O)/C=C/[C@H](C[C@@H]1CCNC1=O)NC(=O)[C@H](CC)n1cccc(NC(=O)c2cc(C)on2)c1=O | 9.24%
O=[N+]([O-])c1ccc2c(CCc3c[nH]c4ccccc34)c[nH]c2c1 | -60.7%
Cc1ccc(Oc2ccccc2-c2csc(NC3=NCCCN3)n2)c(C)c1 | 57.6%
O=C(CP(=O)(O)O)NCCc1cccc(Oc2ccccc2)c1 | 27.3%
CC[C@@H]1C(=O)OC[C@@H]1Cc1cncn1C | -7.29%
CC1CCc2c(N3CCC(O)CC3)c(F)cc3c(=O)c(C(=O)O)cn1c23 (stereo not given) | 17.1%
CCc1cc(O)c(Oc2ccc(C(N)=O)cc2F)cc1F | 8.75%
CC(=O)N1CCN(c2ccc(OCC3COC(Cn4ccnc4)(c4ccc(Cl)cc4Cl)O3)cc2)CC1 (stereo not given) | 16.4%
CC(=O)Oc1ccccc1C(=O)Nc1ncc([N+](=O)[O-])s1 | 65.9%
CC1(C)CC(NC(=O)C(=O)Nc2ccc(Cl)cc2)CC(C)(C)N1 | 31.6%
